For eight molecules, growth results are on record in PubChem BioAssay (NCI).

Test systems include HCT-15 colon; HT29 colon; SNB-75 CNS; SNB-19 CNS; U251 CNS; PC-3 prostate; SK-MEL-5 melanoma; UACC-62 melanoma; LOX IMVI melanoma; SK-MEL-28 melanoma; SK-MEL-2 melanoma; EKVX NSCLC; SN12C renal; UO-31 renal; TK-10 renal; ACHN renal; CAKI-1 renal; A498 renal; CCRF-CEM leukemia; MOLT-4 leukemia.
Common to all, as to experiment: NCI-60 one-dose screen, 48 h (100 = growth as untreated, 0 = no growth, -100 = all killed)
Common to all, as to settings: 10 µM unless noted

This is part of a sample that, as a whole, favours compounds with a hit. Of some 83,000 tested, about 20% had one in any assay.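 Results are percent growth after 48 hours of single-concentration exposure. 100 means growth as in untreated cells, lower positive values show inhibition; negative values down to -100 show cell death.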 Unmarked numbers belong to inactive results. The source made the active and inactive calls. How the source made its calls: active means growth percent below 10; inactive means the rest.

For `CC(C)=NNc1ccccn1`, the growth in the assay with HCT-15 colon is 27.9%; in the assay on HT29 colon, 27.4%; with SNB-75 CNS, 79.2%; with SNB-19 CNS, 62.3%; in the assay on U251 CNS it was 39.6%; in the assay on PC-3 prostate, 47.1%. In addition, the growth with SK-MEL-5 melanoma is 69.7%; with UACC-62 melanoma, 56.6%; in the assay on LOX IMVI melanoma, 29.7%; in the assay on SK-MEL-28 melanoma, 57.1%; in the assay with SK-MEL-2 melanoma, 83.2%; in the assay with EKVX NSCLC, 18.8%. Moreover, the growth is 45.4% in the assay with SN12C renal; 29.5% in the assay on UO-31 renal; 39% with TK-10 renal; 27.9% in the assay on ACHN renal; 29.1% in the assay on CAKI-1 renal; 78.1% in the assay on A498 renal. The growth in the assay with CCRF-CEM leukemia was 26.8%; in the assay on MOLT-4 leukemia it was 25.4%.

With `C#CCOc1cccc(Nc2ncnc3c(NC(=O)C=C)cccc23)c1`, the growth in the assay with HCT-15 colon is 21.3%; in the assay on HT29 colon, 5.3% (active); in the assay on SNB-75 CNS it was 23%; with SNB-19 CNS it was 28.1%; with U251 CNS, 24.7%; in the assay with PC-3 prostate, 23.8%. In addition, the growth in the assay with SK-MEL-5 melanoma is 8.31% (active); in the assay with UACC-62 melanoma, 17.4%; with LOX IMVI melanoma, 8% (active); in the assay with SK-MEL-28 melanoma, 52.1%; in the assay on SK-MEL-2 melanoma, 8.09% (active); in the assay with EKVX NSCLC, 55.7%. The growth with SN12C renal is 0.801% (active); in the assay with UO-31 renal, 25.8%; in the assay with TK-10 renal, -6.1% (active); in the assay on ACHN renal, 23.8%; in the assay with CAKI-1 renal it was 25.7%; in the assay with A498 renal, 32%. The growth with CCRF-CEM leukemia is 2.68% (active); in the assay with MOLT-4 leukemia, 4.11% (active).

`O=C(Cn1c(=O)sc2nc3ccccc3nc21)Nc1ncc(Cc2cccc(Cl)c2Cl)s1`: the growth is 98.7% in the assay on HCT-15 colon; 107% in the assay on HT29 colon; 74.6% with SNB-75 CNS; 93.4% in the assay with SNB-19 CNS; 94.9% with U251 CNS; 87.9% in the assay on PC-3 prostate. Moreover, the growth was 99.9% in the assay on SK-MEL-5 melanoma; 79.1% in the assay with UACC-62 melanoma; 94.6% with LOX IMVI melanoma; 120% in the assay on SK-MEL-28 melanoma; 103% in the assay with SK-MEL-2 melanoma; 75.1% in the assay on EKVX NSCLC. Also, the growth was 92.2% in the assay on SN12C renal; 65.5% in the assay on UO-31 renal; 95.5% in the assay on TK-10 renal; 100% in the assay with ACHN renal; 71.7% with CAKI-1 renal; 113% with A498 renal. In addition, the growth with CCRF-CEM leukemia and in the assay with MOLT-4 leukemia was 99.8% throughout.

As for `COC(=O)[C@H]1CCCN1C[C@@H](O)CN1C(=O)/C(=C\c2cc(OC)c(OC)c(OC)c2)c2ccccc21`, the growth was 98% in the assay with HCT-15 colon; 110% in the assay with HT29 colon; 86% in the assay on SNB-75 CNS; 95.9% with SNB-19 CNS; 87.3% with U251 CNS; 91.4% in the assay on PC-3 prostate. For the same molecule, the growth with SK-MEL-5 melanoma is 103%; in the assay on UACC-62 melanoma, 95.2%; with LOX IMVI melanoma, 97.2%; in the assay with SK-MEL-28 melanoma it was 123%; with SK-MEL-2 melanoma it was 94.3%; in the assay on EKVX NSCLC, 104%. Moreover, the growth was 98.2% in the assay on SN12C renal; 82.1% in the assay on UO-31 renal; 102% in the assay on TK-10 renal; 105% in the assay on ACHN renal; 93.1% in the assay with CAKI-1 renal; 113% with A498 renal. For the same molecule, the growth in the assay on CCRF-CEM leukemia is 93.9%; in the assay with MOLT-4 leukemia, 81.6%.

As to `NC(=O)c1c(NC(=O)c2ccccc2)sc2c1CCC(=O)C2`, the growth was 12.4% in the assay with HCT-15 colon; 9.53% (active) in the assay with HT29 colon; -3.05% (active) with SNB-75 CNS; 18.6% in the assay with SNB-19 CNS; 17.6% in the assay on U251 CNS; 10.1% with PC-3 prostate. The growth in the assay with SK-MEL-5 melanoma is -57.6% (active); with UACC-62 melanoma, 10.7%; in the assay on LOX IMVI melanoma, 17.6%; in the assay on SK-MEL-28 melanoma, 34.9%; in the assay on SK-MEL-2 melanoma, 12.7%; with EKVX NSCLC it was 19.2%. In addition, the growth with SN12C renal is 12.2%; in the assay with UO-31 renal, 0.418% (active); in the assay with TK-10 renal, 54.9%; in the assay with ACHN renal, 7.58% (active); with CAKI-1 renal it was -8.25% (active); with A498 renal, 92.3%. Further, the growth with CCRF-CEM leukemia was 5.12% (active); with MOLT-4 leukemia, 5.67% (active).

For `CN(C)CC(=O)Nc1ccc2ncnc(Nc3ccc(Oc4cccc(C(F)(F)F)c4)c(Cl)c3)c2c1`, the growth in the assay on HCT-15 colon was 1.59% (active); in the assay with HT29 colon, 2.56% (active); in the assay with SNB-75 CNS, 87.2%; with SNB-19 CNS, 70.3%; with U251 CNS, 36.2%; with PC-3 prostate it was 61.7%. Moreover, the growth in the assay with SK-MEL-5 melanoma is 66.5%; in the assay with UACC-62 melanoma, 88.2%; in the assay on LOX IMVI melanoma it was -93% (active); with SK-MEL-28 melanoma, 78%; in the assay on SK-MEL-2 melanoma, 92.1%; with EKVX NSCLC, 28.9%. Besides, the growth in the assay with SN12C renal is 60%; in the assay with UO-31 renal it was -3.49% (active); with TK-10 renal, 46.9%; in the assay on ACHN renal, 23.1%; in the assay with CAKI-1 renal, 35.7%; in the assay on A498 renal it was 12.1%. In addition, the growth in the assay on CCRF-CEM leukemia was 48.3%; with MOLT-4 leukemia, 50.8%.

Consider `COc1cc(-c2cc(-c3cccs3)c(C#N)c(N3CCOCC3)n2)cc(OC)c1OC`, for which the growth in the assay with HCT-15 colon was 25.2%; in the assay on HT29 colon, 22.2%; in the assay on SNB-75 CNS it was 69.2%; in the assay with SNB-19 CNS it was 95.2%; with U251 CNS, 52.9%; with PC-3 prostate, 67%. The growth with SK-MEL-5 melanoma is 45.7%; in the assay with UACC-62 melanoma, 63.6%; with LOX IMVI melanoma it was 81.5%; in the assay with SK-MEL-28 melanoma it was 91.4%; in the assay on SK-MEL-2 melanoma it was 95.6%; in the assay with EKVX NSCLC it was 88.1%. Further, the growth was 77.9% in the assay on SN12C renal; 58.9% in the assay with UO-31 renal; 92.5% in the assay with TK-10 renal; 71.2% in the assay on ACHN renal; 66.5% in the assay with CAKI-1 renal; 66.4% in the assay on A498 renal. Also, the values for the growth in the assay with CCRF-CEM leukemia and in the assay on MOLT-4 leukemia were 38.8% and 28.3%, respectively.

Turning to `CC1Cc2c(Cl)ncnc2N(C)c2ccc(F)cc21` (stereo not given), the growth with HCT-15 colon was 106%; with HT29 colon, 90.6%; in the assay on SNB-75 CNS, 59.8%; in the assay on SNB-19 CNS it was 104%; in the assay on U251 CNS, 89.7%; in the assay with PC-3 prostate, 87.5%. Moreover, the growth in the assay with SK-MEL-5 melanoma is 76.9%; in the assay with UACC-62 melanoma it was 99.6%; in the assay on LOX IMVI melanoma, 92.3%; in the assay with SK-MEL-28 melanoma it was 86.5%; in the assay on SK-MEL-2 melanoma it was 110%; in the assay on EKVX NSCLC, 87.6%. Also, the growth in the assay on SN12C renal was 106%; with UO-31 renal, 79.6%; with TK-10 renal, 98.9%; in the assay with ACHN renal, 103%; in the assay with CAKI-1 renal it was 91%; with A498 renal, 101%. Besides, the figures for the growth in the assay on CCRF-CEM leukemia and in the assay with MOLT-4 leukemia were 95.6% and 89.2%, respectively.
